Source: PubChem BioAssay (several laboratories)
Shown are actives, neighbours in structure and some others; about 1.6% of the full set was active somewhere.
PABP1 MLLE inh: inhibitors of microRNA-mediated deadenylation, human PABP1 MLLE binding | P11940 | GST-MLLE / FITC-PAM2 fluorescence polarization | inhibition, % at 20 µM | actives 0.36% (n = 360,000) | AID 588489; in the data active means inhibition above about 35%, passing the limit was not always enough;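 further: plate controls were DMSO wells with GST-MLLE for no effect and wells lacking GST-MLLE protein for full effect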
PERK inhibitor: inhibitors of human PERK kinase; AID 1416; actives 0.17% (n = 220,000); CHO PERK-DD fusion, SEAP luminescence translation reporter; inhibition, % at 5.6 µM; Q9NZJ5;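 active means inhibition above the mean inhibition of all tested compounds plus 3 SD, set separately per screening campaign, cut at about 2.9% in these data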;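 further: PERK kinase domain activated by AP20187 dimerizer at 100 nM; 0% = DMSO with dimerizer and 100% = rapamycin at 8.4 µM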
eIF4E 4G PPI: blocks eIF4E binding to eIF4G | P63073+Q04637 | TR-FRET eIF4E-eIF4GI(517-606) binding, 2 h | inhibition, % at 21.7 µM | actives 0.37% (n = 220,000);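 active means inhibition above about 30%, limit read from the data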;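 further: 0% = full FRET control wells and 100% = background wells lacking eIF4GI fragment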
PABP FP inh: PABP-poly(A) binding inhibition | P11940 | PABP-poly(A) RNA binding, fluorescence polarization | inhibition, % at 35 µM | actives 1% (n = 290,000) | AID 2014;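 further: calls also rest on retests at 20 µM and on dose response follow-up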
eIF4H FP inh: inhibitors of RNA binding by human eIF4H; eIF4H fluorescence polarization binding assay; inhibition, % at 35 µM; actives 0.94% (n = 290,000); AID 2012;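 further: calls also rest on retests at 20 µM and on dose response follow-up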
* hit, by the source's call; ? = inconclusive; nt = not tested or not shown; + = active, no number. Unless noted, how the calls were made is not given here.

SMILES | PABP1 MLLE inh | PERK inhibitor | eIF4E 4G PPI | PABP FP inh | eIF4H FP inh
CN(C)/C=C1/C=C(c2ccccc2)OC1=O | 6 | 1 | 3 | -2 | 2
Cc1onc(-c2c(F)cccc2Cl)c1C(=O)NC1CC1 | -8 | nt | nt | -1 | 7
O=C(NCCc1cccs1)C1CC(c2ccccc2F)=NO1 (stereo unspecified) | 1 | nt | 7 | 3 | -10
CSc1nc(NCCOCCO)c2sc3nc(-c4ccco4)c4c(c3c2n1)CCC4 | -6 | 1 | 28 | 94* | 94*
CCOc1ccccc1NC(=O)N1CCC(NC(=O)c2cccc(C)c2)CC1 | -17 | -1 | 56* | 17 | 17
COC(=O)Nc1nnc(-c2ccncc2)s1 | 36* | 1 | 2 | 11 | -8
COC(=O)[C@@]1(C)[C@H]2C(=O)N(Cc3ccccc3)C(=O)[C@H]2[C@H]2CN=C(SC)N21 | -20 | nt | nt | nt | nt
COC(=O)c1ccc(-n2c(C)cc(C(=O)CSc3ccc(NC(C)=O)cc3)c2C)cc1 | 29 | 0 | 5 | -9 | -5
O=C(NCc1ccc(/C=c2\sc3n(c2=O)CCN=3)o1)C(=O)Nc1ccccc1 | nt | 0 | 23 | -11 | 82*
COc1ccc(NC(=O)Nc2sc(NS(=O)(=O)c3ccccc3)nc2C)cc1 | 40* | 1 | -2 | 21 | -4
CCOc1cc(C(=S)N2CCOCC2)ccc1OC | 56* | 1 | 7 | -6 | -6
O=C(CSc1ccc(-c2ccco2)nn1)c1ccccc1 | 28 | 1 | -2 | + | 101*
O=[N+]([O-])c1cccnc1-n1cnc2ccccc21 | 25 | 0 | 5 | -1 | 46
COc1ccc2c(c1)C1C=CCC1C(c1cc3c(cc1Br)OCO3)N2 (stereo unspecified) | -23 | 1 | 1 | 22 | 70*
NC(=S)Nc1ccc(S(=O)(=O)c2ccc(NC(N)=S)cc2)cc1 | 43* | nt | nt | -5 | -14
O=C1OCC2OC(O)C(O)C(O)C2OC(=O)c2cc(O)c(O)c(O)c2-c2c(O)c(O)c3oc(=O)c4c(c(O)c(O)c5oc(=O)c2c3c54)-c2c1cc(O)c(O)c2O (stereo unspecified) | nt | nt | 34* | 106* | 83*
CC(=O)Nc1ccc(C(=O)CSc2ncn(-c3ccccc3)n2)cc1 | 41* | -1 | 7 | 3 | -6
Cc1ccc(-c2csc3nc(CN(C)Cc4ccccc4)[nH]c(=O)c23)cc1 | -28 | -1 | -2 | 0.3* | 98*
COc1ccc(N2CCN(C(=O)CCCn3c(=O)c4cccn4c4cccnc43)CC2)cc1 | 1 | nt | nt | -3 | 1
COc1ccc(-c2sc3ccc(OC)cc3c2-c2ccc(O)cc2)cc1 | -9 | nt | nt | nt | nt
CN1C=C(C(F)(F)F)C=C/C1=C(\C#N)c1nnc2n1CCCCC2 | -4 | 3.1* | 3 | 0 | -8
C/C(=N\NC(=S)NCCc1ccccc1)c1cccc(Br)c1 | 39* | 2 | -2 | -6 | -9
Cc1cccc(OCC(=O)Nc2ccc(C(=O)NCc3cccnc3)cc2)c1 | nt | 0 | -5 | 5 | -1
C/C(=N\NC(=O)Cc1c(C)[nH][nH]c1=O)c1cccc(Br)c1 | -16 | 1 | 97* | 6 | 2
CCOC(=O)NC1CCc2cc(OC)c(OC)c(OC)c2-c2ccc(SC)c(=O)cc21 (stereo unspecified) | -4 | nt | nt | nt | nt
SMILES | PABP1 MLLE inh | PERK inhibitor | eIF4E 4G PPI | PABP FP inh | eIF4H FP inh
N#Cc1c(NC(=O)c2ccncc2)sc2c1CCC2 | 7 | 2 | 6 | 6.8* | 51*
COc1ccc(NC(=S)N/N=C2\CC(C)(C)Oc3ccc(OC)cc32)cc1 | 37* | 0 | 2 | -2 | -7
N#CC(=C=[N-])c1nc2ccccc2nc1-[n+]1cccc(NC(=O)c2ccccc2)c1 | -6 | 1 | 14 | 16 | 22
CSc1cc(N2CCOCC2)nc(-c2ccccc2Cl)n1 | 5 | 0 | 7 | -2 | -3
COc1ccc(OC)c(-c2csc(NC(=O)Cn3[nH]c(=O)c4ccccc4c3=O)n2)c1 | -19 | 0 | 42* | -1 | -17
CCC(=O)NC(=S)Nc1c(C)cc(Br)cc1C | 44* | 0 | -2 | 14 | -6
Cc1ccccc1OCC(O)CN1CCN(CC(O)COc2ccccc2C)C(C)C1 (stereo unspecified) | 1 | nt | nt | -4 | 3
Clc1ccc(C2=CC(c3ccco3)n3ncnc3N2)cc1 (stereo unspecified) | 160 | 0 | 9 | 79* | ?
COc1cccc(C(=O)C2CCCN(Cc3cccn3-c3cccnc3)C2)c1 (stereo unspecified) | -9 | -1 | 2 | 1.0* | 81
CSc1ccc(Cl)c(C(=O)NCCOc2ccccc2)c1 | -4 | 2 | -2 | -9 | -5
CCc1c(C)sc(NC(=O)c2cc(C3CC3)on2)c1C#N | 36* | nt | 4 | 9 | -8
C=CCn1c(-c2cc3cccc(OC)c3o2)n[nH]c1=S | -11 | 1 | 8 | + | ?
CSCCC(NC(=O)c1ccc(Cl)cc1Cl)C(=O)OC(C)C(=O)NCc1ccco1 (stereo unspecified) | 2 | nt | nt | nt | nt
Cc1cccc(C)c1NC(=O)CSc1nnc(NC(=O)CN2CCOCC2)s1 | 2 | 0 | 0 | -6 | 2
CCCC[N+](CC#CCO)(CC#Cc1ccccc1)CCCC | -8 | 1 | -1 | -4 | 5
Cc1ccc(CN2C(=O)N/C(=C/c3ccc(-c4ccc(C(=O)O)cc4)o3)C2=O)cc1 | -15 | 0 | 10 | 46* | 69*
CC(=O)NCCNc1nc2cc(-c3cc(F)ccc3C)sc2c(=O)n1C | -2 | nt | nt | nt | nt
COCCn1c(SCc2nc3sc(C(=O)OC)c(C)c3c(=O)[nH]2)nc2ccccc21 | -88 | 0 | -14 | 24 | 53
O=C(NCc1ccc(Cl)cc1)c1cnccn1 | 11 | 1 | -9 | -1 | -7
CN(C)c1ccc(N=Cc2ccco2)cc1 | 14 | 0 | 5 | 25 | 38
CC(C)(C)n1nc2c(c1NC(=O)COc1ccc(Cl)cc1)CS(=O)(=O)C2 | 7 | 0 | -1 | 72* | +
COc1ccc(NC(=O)CN(c2ccccc2)S(=O)(=O)c2ccccc2)c(OC)c1 | 13 | -2 | 5 | 6 | 0
CCOC(=O)N/N=C(\CCC(=O)O)c1cccs1 | 6 | 3.0* | -4 | 8 | -1
O=C(CSc1ccc(-c2ccccn2)nn1)c1ccc([N+](=O)[O-])cc1 | 26 | 0 | -7 | -15 | -4
O=C1c2ccccc2C(=O)N1CCCN1C(=O)c2ccccc2C1=O | 4 | nt | nt | nt | nt
SMILES | PABP1 MLLE inh | PERK inhibitor | eIF4E 4G PPI | PABP FP inh | eIF4H FP inh
COc1cc(C(=O)OCC(=O)Nc2ccc(C(C)=O)cc2)ccc1OCC(=O)N1CCOCC1 | -19 | 0 | -5 | 19 | 8
Cc1ccc(/C=c2/sc3n(c2=O)CCCN=3)o1 | 3 | 1 | -1 | -8 | 79
CCCCn1c(-c2ccc(Cl)c(Cl)c2)nc2cc3[nH]c(=O)c(C(C)C)nc3cc21 | -10 | nt | nt | 24 | 38
Cc1ccc(CNS(=O)(=O)c2ccc([N+](=O)[O-])cc2)cc1 | 1 | nt | nt | 3 | 6
Cc1nc2ccccc2cc1C(=O)N/N=C/c1ccco1 | -4 | 1 | 15 | -18 | 87*
Cc1ccccc1Cn1ccc(NC(=O)c2nn3cccnc3c2Cl)n1 | -118 | -1 | 1 | -4 | 9
Cc1cc(C)nc(Sc2ncnc3c2oc2ccccc23)n1 | -9 | 0 | 7 | -7 | 1
CC(=O)Oc1ccc(-c2cccc(C(=O)Oc3ccccc3)c2)cc1 | -5 | 2 | 11 | 4 | -10
